Data reported in PubChem BioAssay.

Test: modulation of C. elegans fzo-1 (AID 1259413);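 note: fzo-1 mutant C. elegans worms in liquid wells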
Settings: C. elegans fzo-1 modulator screen, mean read-out; active compounds read high; call rule not given here

Mean signal, inactive:
O=c1c(-c2ccccc2)c1-c1ccccc1 254
COc1ccc(C(=O)NCc2ccc(OCCN(C)C)cc2)cc1OC 262
CC(C(=O)O)c1ccc(CC2CCCC2=O)cc1 (stereo not drawn) 276
CN1CCN(c2c(F)cc3c(=O)c(C(=O)O)cn4c3c2SCC4)CC1 251
CN1CCN(C2=Nc3cc(F)ccc3Cc3ccccc32)CC1 248
Nc1c2c(nc3c1CCC3)CCCC2 275
CC(=O)NS(=O)(=O)c1ccc(N)cc1 275
C[C@H](NC(CCc1ccccc1)C(=O)O)C(=O)N1CCC[C@H]1C(=O)O (stereo partly drawn) 226
O=C1c2cccc3c2[C@H](CCC3)CN1[C@@H]1CN2CCC1CC2 244
CCOC(=O)C1=C(C)NC(C)=C(C(=O)OCC)C1c1ccccc1/C=C/C(=O)OC(C)(C)C 249
CCN1CCN(c2cc3c(cc2F)c(=O)c(C(=O)O)cn3C2CC2)CC1 280
CC1(C)S[C@@H]2[C@H](N=CN3CCCCCC3)C(=O)N2[C@H]1C(=O)O 245
CC(=O)OCC(=O)NCCCOc1cccc(CN2CCCCC2)c1 244
Clc1ccc2c(c1)CCc1cccnc1C2=C1CCNCC1 228
CCc1c(C)[nH]c2c1C(=O)C(CN1CCOCC1)CC2 (stereo not drawn) 257
COc1cc(C)nc(-n2nc(C)cc2OC)n1 243
COc1cc(C(=O)NC2CCCNC2)cc(OC)c1OC (stereo not drawn) 236
CC(C)(C(=O)c1cccnc1)c1cccnc1 259
